Assay [1] addresses SRSF protein kinase 1 (Homo sapiens) (UniProt Q96SB4). Particulars: at 0.1 µM.
For assay [2] the target is unchanged. Particulars: at 1 µM.
Assay [3] deals with Phosphatidylinositol 4,5-bisphosphate 3-kinase catalytic subunit alpha isoform (Homo sapiens) (UniProt P42336). The note with it: at 0.1 µM.
Assay [4] shares this target. Particulars: at 1 µM.
Assay [5] addresses T1, Phosphatidylinositol 4,5-bisphosphate 3-kinase catalytic subunit delta isoform (Homo sapiens) (UniProt O00329).
T1 sequence (whole entry): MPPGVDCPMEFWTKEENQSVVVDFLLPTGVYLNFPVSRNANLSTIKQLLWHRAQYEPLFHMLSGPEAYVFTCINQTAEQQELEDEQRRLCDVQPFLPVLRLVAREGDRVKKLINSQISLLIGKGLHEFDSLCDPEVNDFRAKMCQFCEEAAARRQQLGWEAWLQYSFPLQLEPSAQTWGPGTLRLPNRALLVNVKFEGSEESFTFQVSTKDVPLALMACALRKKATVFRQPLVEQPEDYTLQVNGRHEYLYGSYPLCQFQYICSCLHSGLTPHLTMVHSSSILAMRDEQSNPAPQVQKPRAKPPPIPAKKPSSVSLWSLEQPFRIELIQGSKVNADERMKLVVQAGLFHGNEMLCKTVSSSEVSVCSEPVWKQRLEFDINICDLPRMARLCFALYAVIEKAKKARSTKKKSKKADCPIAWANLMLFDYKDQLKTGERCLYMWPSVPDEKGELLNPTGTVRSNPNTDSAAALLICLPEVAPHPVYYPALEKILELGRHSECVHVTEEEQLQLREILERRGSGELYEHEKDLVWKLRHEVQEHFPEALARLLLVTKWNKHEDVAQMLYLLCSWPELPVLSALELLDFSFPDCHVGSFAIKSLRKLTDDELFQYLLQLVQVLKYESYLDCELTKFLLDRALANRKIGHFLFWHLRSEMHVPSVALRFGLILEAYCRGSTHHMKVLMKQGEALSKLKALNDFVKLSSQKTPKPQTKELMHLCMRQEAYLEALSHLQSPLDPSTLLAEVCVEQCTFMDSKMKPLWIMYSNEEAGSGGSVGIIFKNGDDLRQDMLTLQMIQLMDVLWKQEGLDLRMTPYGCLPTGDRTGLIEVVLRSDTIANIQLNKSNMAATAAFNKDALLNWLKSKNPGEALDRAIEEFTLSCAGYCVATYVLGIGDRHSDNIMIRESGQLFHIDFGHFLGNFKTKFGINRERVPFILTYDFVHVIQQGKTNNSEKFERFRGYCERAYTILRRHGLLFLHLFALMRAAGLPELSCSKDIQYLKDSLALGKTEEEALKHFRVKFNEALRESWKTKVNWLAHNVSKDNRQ
Particulars: at 0.1 µM.

In assay [6] the target is T1, Phosphatidylinositol 4,5-bisphosphate 3-kinase catalytic subunit delta isoform (Homo sapiens). Particulars: at 1 µM.
The target of assay [7] is Phosphatidylinositol 4-kinase beta (Homo sapiens) (UniProt Q9UBF8). The note with it: at 0.1 µM.
For assay [8] the target is unchanged. The note with it: at 1 µM.
Assay [9] addresses Sphingosine kinase 1 (Homo sapiens) (UniProt Q9NYA1). The note with it: at 0.1 µM.
The target is the same in assay [10]. Particulars: at 1 µM.
Assay [11] concerns the target T2, Sphingosine kinase 2 (Homo sapiens) (UniProt Q9NRA0).
T2 sequence (whole entry): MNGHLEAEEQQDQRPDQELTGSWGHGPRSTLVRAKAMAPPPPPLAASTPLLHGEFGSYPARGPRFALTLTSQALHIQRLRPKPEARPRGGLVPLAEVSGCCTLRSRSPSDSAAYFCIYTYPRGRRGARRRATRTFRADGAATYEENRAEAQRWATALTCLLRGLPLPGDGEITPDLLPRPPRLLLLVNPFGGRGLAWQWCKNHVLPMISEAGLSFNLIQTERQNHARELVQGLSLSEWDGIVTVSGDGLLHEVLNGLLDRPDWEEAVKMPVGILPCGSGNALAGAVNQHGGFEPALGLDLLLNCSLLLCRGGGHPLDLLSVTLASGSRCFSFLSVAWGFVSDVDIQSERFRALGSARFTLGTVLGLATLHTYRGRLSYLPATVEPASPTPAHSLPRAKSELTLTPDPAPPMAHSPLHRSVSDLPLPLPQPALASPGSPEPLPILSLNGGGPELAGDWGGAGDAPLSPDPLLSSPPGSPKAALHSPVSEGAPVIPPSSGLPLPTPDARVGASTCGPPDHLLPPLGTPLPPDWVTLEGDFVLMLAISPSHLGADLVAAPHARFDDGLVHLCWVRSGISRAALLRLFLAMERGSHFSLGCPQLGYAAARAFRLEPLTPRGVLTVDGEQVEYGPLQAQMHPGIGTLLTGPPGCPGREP
The note with it: at 0.1 µM.

Assay [12] deals with T2, Sphingosine kinase 2 (Homo sapiens). The note with it: at 1 µM.
Assay [13] addresses Casein kinase II subunit alpha (Homo sapiens) (UniProt P68400). The note with it: at 0.1 µM.
The target is the same in assay [14]. The note with it: at 1 µM.
Assay [15] deals with T3, Inhibitor of nuclear factor kappa-B kinase subunit alpha (Homo sapiens) (UniProt O15111).
T3 sequence (whole entry): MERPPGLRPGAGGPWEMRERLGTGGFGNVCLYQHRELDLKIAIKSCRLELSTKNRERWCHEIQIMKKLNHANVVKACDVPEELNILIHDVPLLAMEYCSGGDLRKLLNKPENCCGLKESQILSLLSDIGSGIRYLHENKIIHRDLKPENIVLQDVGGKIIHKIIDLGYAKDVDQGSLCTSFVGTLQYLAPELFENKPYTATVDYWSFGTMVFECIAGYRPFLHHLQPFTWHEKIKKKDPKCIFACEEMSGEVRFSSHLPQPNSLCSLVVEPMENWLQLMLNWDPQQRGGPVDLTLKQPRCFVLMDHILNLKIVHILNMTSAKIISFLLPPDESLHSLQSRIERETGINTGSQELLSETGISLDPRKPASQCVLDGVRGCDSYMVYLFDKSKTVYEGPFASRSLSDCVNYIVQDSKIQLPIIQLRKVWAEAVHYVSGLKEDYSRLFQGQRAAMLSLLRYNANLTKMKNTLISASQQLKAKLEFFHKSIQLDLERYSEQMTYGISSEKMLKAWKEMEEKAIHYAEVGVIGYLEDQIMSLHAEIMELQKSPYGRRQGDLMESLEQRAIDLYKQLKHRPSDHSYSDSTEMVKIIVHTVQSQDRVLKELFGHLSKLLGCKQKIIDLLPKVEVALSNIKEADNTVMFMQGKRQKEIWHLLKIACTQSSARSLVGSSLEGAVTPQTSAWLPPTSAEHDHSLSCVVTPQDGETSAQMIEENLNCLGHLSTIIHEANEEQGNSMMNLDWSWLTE
Particulars: at 0.1 µM.

Assay [16] concerns the target T3, Inhibitor of nuclear factor kappa-B kinase subunit alpha (Homo sapiens). Particulars: at 1 µM.
Assay [17] addresses T4, Inhibitor of nuclear factor kappa-B kinase subunit beta (Homo sapiens) (UniProt O14920).
T4 sequence (whole entry): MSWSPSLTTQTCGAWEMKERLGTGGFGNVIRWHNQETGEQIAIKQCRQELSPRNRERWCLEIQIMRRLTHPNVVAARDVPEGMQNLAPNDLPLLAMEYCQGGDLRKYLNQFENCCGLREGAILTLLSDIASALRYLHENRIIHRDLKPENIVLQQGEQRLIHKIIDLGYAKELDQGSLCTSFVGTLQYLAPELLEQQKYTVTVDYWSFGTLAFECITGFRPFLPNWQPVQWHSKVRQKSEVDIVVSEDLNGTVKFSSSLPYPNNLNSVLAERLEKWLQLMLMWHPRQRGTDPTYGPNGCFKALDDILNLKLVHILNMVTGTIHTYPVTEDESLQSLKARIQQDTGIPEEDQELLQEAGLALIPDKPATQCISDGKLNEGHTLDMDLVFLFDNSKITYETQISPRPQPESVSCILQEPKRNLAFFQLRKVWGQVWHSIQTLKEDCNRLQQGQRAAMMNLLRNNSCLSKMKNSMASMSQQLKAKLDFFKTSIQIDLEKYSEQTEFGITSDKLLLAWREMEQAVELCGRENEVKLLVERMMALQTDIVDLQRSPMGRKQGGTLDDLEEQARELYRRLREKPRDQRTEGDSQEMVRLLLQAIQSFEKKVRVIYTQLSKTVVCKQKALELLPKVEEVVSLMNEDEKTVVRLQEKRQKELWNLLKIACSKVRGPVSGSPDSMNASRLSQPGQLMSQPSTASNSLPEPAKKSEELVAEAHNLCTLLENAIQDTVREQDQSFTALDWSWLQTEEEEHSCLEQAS
The note with it: at 0.1 µM.

In assay [18] the target is T4, Inhibitor of nuclear factor kappa-B kinase subunit beta (Homo sapiens). The note with it: at 1 µM.
Assay [19] has as its target T5, Inhibitor of nuclear factor kappa-B kinase subunit epsilon (Homo sapiens) (UniProt Q14164).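 Note: mean inhibition of IKKε reported, from the GSK PKIS dataset.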
T5 sequence (whole entry): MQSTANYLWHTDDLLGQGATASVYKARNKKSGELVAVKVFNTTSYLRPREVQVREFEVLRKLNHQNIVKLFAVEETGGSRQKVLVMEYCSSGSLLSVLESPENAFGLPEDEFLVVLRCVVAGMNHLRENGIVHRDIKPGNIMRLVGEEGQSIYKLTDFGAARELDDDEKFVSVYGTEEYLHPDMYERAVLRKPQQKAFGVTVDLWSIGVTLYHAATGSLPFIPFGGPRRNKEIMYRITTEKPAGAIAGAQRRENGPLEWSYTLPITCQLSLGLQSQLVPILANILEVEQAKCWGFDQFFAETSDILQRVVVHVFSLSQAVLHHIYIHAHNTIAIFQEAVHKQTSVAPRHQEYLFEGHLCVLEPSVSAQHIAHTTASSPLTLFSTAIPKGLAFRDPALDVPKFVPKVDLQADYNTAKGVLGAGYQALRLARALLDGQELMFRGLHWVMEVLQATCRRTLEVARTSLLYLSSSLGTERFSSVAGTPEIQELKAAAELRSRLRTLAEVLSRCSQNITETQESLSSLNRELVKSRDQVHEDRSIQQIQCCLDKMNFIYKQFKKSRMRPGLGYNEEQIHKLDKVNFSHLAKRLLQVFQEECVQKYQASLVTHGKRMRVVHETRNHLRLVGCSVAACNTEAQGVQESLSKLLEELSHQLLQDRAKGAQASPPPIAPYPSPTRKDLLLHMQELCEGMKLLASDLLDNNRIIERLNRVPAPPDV
The note with it: at 0.1 µM.

Assay [20] concerns the target T6, Mitogen-activated protein kinase 12 (Homo sapiens) (UniProt P53778).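 Note: values are averaged p38gamma kinase inhibition readings, compounds tested at 1 µM.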
T6 sequence (whole entry): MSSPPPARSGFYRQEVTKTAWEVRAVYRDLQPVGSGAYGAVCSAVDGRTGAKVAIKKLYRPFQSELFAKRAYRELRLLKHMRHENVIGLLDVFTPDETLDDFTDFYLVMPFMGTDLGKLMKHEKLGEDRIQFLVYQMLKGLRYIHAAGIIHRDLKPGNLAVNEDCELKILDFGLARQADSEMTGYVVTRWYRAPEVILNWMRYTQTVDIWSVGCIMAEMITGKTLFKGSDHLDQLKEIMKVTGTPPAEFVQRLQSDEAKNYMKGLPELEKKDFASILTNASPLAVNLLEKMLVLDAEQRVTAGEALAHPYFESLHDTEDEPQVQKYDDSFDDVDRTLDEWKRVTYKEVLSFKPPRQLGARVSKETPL
Particulars: at 1 µM.

Several values for one entry are separate records, joined by “and”; a condition that tells them apart may be missing. Equal entries are not always repeated.

As usually defined, the inhibition is the relative decrease from the control value, in per cent.

Chain of Phosphatidylinositol 4-kinase beta (Homo sapiens) (Q9UBF8 2-816 limits assumed): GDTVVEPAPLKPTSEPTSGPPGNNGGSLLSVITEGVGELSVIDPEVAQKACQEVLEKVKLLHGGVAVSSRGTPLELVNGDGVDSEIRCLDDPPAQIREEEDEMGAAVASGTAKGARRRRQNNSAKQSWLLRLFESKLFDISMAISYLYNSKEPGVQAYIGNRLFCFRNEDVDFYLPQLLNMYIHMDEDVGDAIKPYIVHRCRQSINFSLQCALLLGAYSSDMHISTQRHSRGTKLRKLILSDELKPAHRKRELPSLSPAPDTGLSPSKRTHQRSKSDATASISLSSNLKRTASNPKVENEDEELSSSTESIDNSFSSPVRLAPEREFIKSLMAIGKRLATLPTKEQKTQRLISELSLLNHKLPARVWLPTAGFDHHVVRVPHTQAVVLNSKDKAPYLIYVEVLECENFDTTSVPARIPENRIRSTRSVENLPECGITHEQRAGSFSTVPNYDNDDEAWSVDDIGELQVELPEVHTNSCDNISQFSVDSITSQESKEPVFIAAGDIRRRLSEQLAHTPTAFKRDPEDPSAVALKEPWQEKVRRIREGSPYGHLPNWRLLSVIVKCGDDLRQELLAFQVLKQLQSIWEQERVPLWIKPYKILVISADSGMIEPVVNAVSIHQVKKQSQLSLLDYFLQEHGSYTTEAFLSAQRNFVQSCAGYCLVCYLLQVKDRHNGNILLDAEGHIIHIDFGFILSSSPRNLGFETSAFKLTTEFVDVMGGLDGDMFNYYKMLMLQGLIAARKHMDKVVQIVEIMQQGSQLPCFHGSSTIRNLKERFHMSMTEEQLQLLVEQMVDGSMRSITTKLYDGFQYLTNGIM
Chain of SRSF protein kinase 1 (Homo sapiens) (Q96SB4 whole entry): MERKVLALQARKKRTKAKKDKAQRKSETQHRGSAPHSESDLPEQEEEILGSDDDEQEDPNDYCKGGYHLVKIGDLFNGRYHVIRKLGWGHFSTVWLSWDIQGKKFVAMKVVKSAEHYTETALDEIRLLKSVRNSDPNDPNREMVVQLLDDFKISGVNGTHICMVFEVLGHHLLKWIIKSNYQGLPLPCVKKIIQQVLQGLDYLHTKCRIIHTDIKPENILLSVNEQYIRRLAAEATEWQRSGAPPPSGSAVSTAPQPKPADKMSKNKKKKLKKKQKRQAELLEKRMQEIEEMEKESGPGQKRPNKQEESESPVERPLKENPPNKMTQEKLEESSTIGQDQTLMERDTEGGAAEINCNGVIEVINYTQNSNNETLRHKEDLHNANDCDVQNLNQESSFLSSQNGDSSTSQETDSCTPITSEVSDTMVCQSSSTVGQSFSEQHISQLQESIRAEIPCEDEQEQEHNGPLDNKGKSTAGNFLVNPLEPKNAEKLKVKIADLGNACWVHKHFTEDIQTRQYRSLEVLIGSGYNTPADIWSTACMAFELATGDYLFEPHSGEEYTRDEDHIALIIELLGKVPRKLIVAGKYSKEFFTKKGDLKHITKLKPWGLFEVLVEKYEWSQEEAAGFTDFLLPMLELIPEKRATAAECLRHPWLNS
Chain of Casein kinase II subunit alpha (Homo sapiens) (P68400 whole entry, looked up): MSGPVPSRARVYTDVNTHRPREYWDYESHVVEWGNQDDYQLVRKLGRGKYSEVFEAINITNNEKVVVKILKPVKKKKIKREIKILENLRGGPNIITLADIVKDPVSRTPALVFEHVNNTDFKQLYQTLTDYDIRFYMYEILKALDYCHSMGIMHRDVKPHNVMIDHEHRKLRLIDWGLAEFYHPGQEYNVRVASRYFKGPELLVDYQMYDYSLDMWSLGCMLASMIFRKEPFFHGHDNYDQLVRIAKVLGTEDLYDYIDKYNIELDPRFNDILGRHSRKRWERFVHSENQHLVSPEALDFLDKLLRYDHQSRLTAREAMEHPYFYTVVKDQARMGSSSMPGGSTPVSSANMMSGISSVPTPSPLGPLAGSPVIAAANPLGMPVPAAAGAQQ
Chain of Sphingosine kinase 1 (Homo sapiens) (Q9NYA1 whole entry): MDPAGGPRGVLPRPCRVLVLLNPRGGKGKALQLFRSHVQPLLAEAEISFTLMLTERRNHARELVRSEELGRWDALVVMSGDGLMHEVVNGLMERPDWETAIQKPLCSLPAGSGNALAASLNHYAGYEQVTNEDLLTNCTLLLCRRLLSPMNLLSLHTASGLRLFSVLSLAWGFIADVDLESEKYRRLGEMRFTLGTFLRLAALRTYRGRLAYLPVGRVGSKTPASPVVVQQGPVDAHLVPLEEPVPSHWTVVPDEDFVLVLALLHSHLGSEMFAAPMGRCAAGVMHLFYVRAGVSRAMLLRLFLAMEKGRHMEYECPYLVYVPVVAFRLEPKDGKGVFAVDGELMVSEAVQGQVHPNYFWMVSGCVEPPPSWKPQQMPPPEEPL
Chain of Phosphatidylinositol 4,5-bisphosphate 3-kinase catalytic subunit alpha isoform (Homo sapiens) (P42336 whole entry, canonical isoform): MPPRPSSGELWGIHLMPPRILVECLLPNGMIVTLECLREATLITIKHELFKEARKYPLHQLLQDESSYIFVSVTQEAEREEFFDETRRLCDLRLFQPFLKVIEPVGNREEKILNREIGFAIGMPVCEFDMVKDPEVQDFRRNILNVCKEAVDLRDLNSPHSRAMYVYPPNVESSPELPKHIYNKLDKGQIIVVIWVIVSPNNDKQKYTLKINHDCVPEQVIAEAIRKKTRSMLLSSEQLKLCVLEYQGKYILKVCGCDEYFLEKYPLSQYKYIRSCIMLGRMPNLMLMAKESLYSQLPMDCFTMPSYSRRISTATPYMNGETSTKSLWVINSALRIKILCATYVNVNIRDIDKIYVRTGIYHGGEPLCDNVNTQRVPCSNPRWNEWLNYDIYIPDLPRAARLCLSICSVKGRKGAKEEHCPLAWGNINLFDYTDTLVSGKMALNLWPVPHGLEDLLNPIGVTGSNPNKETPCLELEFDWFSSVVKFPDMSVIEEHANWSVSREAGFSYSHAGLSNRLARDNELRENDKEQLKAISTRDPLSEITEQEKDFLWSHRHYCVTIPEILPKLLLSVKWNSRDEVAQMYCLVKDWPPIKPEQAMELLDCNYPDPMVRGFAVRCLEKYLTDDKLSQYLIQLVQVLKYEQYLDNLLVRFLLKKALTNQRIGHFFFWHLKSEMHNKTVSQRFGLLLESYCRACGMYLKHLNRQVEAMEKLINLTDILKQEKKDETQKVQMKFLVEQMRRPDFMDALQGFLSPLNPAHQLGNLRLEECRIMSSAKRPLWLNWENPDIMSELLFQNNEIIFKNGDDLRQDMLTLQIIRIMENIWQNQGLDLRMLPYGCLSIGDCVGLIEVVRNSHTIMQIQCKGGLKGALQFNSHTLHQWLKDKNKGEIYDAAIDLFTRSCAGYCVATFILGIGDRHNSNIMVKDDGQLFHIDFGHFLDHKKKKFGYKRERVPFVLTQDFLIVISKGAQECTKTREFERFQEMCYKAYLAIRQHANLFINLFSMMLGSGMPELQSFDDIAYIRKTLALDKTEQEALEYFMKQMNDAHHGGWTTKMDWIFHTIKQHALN

`Nc1nccc(-c2c(-c3ccc(F)cc3)ncn2C2CCNCC2)n1`: the inhibition in assay [1] was 1.49% and -1%; in assay [2] it was -0.09% and 0.83%; in [3], -3.2% and 3.79%; in assay [4], 1.34% and 1.58%; in [5], -0.68% and 4.92%; in [6] it was 6.51% and 6.41%. The inhibition in assay [7] is 0.69% and 2.98%; in assay [8], -2.46% and -0.82%; in assay [9], -0.52% and 0.67%; in assay [10], 5.1% and -0.03%; in assay [11] it was 0.57% and 0.62%; in assay [12] it was 1.73% and 0.57%. The inhibition in assay [13] is 0.26% and 2.91%; in [14], 18% and 2.93%; in assay [15] it was 5.16% and -0.81%; in assay [16], 8.44% and 4.4%; in assay [17] it was -3.54% and 0.6%; in assay [18], -2.15% and 0.23%. In assay [19], the inhibition was -4.18% and 0.25%.
Regarding `O=C(O[C@H]1CN[C@H](C#Cc2cc3ncnc(Nc4ccc(OCc5cccc(F)c5)c(Cl)c4)c3s2)C1)N1CCOCC1`, the inhibition in [20] is 3.47%; in assay [1], -2%; in [2] it was 0.44%; in [3] it was 4.94%; in assay [4], 26.9%; in [5] it was 3.37%. Also, the inhibition in [6] was 15.8%; in assay [7], -0.81%; in assay [8], 1.44%; in assay [9] it was 0.99%; in [10], -2.17%; in [11] it was 0.46%. Moreover, the inhibition in assay [12] is -2.18%; in assay [13], 4.85%; in assay [14], 11.5%; in assay [15], 6.35%; in assay [16], 6.72%; in [17], 8.43%. For the same compound, the inhibition in assay [18] came to 11.1%; in assay [19], 8.36%.
As to `c1ccc(-c2n[nH]cc2-c2ccnc(-c3ccc(OCCn4ccnc4)cc3)c2)nc1`, the inhibition in assay [20] is 0.72%; in [1], 0.42%; in assay [2] it was -0.94%; in assay [3], 0.67%; in assay [4], 3.3%; in assay [5] it was 1.43%. Besides, the inhibition was 1.91% in assay [6]; -2.63% in assay [7]; 7.03% in assay [8]; 2.34% in assay [9]; -1.64% in [10]; -0.27% in assay [11]. Further, the inhibition worked out at 0.04% in assay [12]; 1.26% in [13]; 2.53% in assay [14]; 4.99% in assay [15]; 3.64% in [16]; 0.37% in assay [17]. Also, the figures for the inhibition in assay [18] and in assay [19] were -0.43% and 0.86%, respectively.
For `O=C(O[C@H]1CN[C@H](C#Cc2cc3ncnc(Nc4ccc5c(cnn5Cc5ccccc5)c4)c3s2)C1)N1CCOCC1`, the inhibition in [20] was -0.96%; in assay [1], -2.05%; in assay [2] it was -3.6%; in [3], -1.75%; in assay [4] it was 7.49%; in assay [5] it was 0.29%. In addition, the inhibition was 9.02% in assay [6]; 1.41% in [7]; 2.11% in assay [8]; 2.86% in assay [9]; -0.72% in [10]; 0.71% in [11]. Besides, the inhibition is -0.03% in assay [12]; -2.6% in [13]; 1.05% in [14]; 1.12% in assay [15]; -2.78% in assay [16]; -1.3% in [17]. Also, the values for the inhibition in assay [18] and in assay [19] were -0.9% and -7.28%, respectively.
